This is part of a sample that, as a whole, favours compounds with a hit. Of some 83,000 tested, about 20% had one in any assay.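 Compound tested at a single concentration for 48 hours in 96-well plates; a percent growth value below 10 was scored as active.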 A number with no mark means an inactive call. Calls of active or inactive are those of the source.
What was measured:
Assay in all cases: NCI-60 one-dose screen, 48 h (100 = growth as untreated, 0 = no growth, -100 = all killed)
Conditions in all cases: 10 µM unless noted
SR leukemia = tested on: SR leukemia
RPMI-8226 leukemia = tested on: RPMI-8226 leukemia
OVCAR-8 ovarian = tested on: OVCAR-8 ovarian
OVCAR-5 ovarian = tested on: OVCAR-5 ovarian
OVCAR-4 ovarian = tested on: OVCAR-4 ovarian
SK-OV-3 ovarian = tested on: SK-OV-3 ovarian
IGROV1 ovarian = tested on: IGROV1 ovarian
OVCAR-3 ovarian = tested on: OVCAR-3 ovarian
HS 578T breast = tested on: HS 578T breast
NCI/ADR-RES ovarian = tested on: NCI/ADR-RES ovarian

SMILES | growth (SR leukemia) | growth (RPMI-8226 leukemia) | growth (OVCAR-8 ovarian) | growth (OVCAR-5 ovarian) [%] | growth (OVCAR-4 ovarian) | growth (SK-OV-3 ovarian) | growth (IGROV1 ovarian) [%] | growth (OVCAR-3 ovarian) | growth (HS 578T breast) | growth (NCI/ADR-RES ovarian)
O=C(NC1CCN(Cc2ccccc2)CC1)c1cc(-c2cccnc2)nc2ccc(Cl)cc12 | 23% | 47.3% | 77.5% | 80.5 | 70.5% | 102% | 80.5 | 94.4% | 83.4% | 67%
O=C(NCCNCCO)c1cc([N+](=O)[O-])cc([N+](=O)[O-])c1O | 99.8% | 96.7% | 101% | 108 | 108% | 111% | 107 | 110% | 109% | 107%
CCC(C)C1NC(=O)C(CCCCN)NC(=O)C(CCCCN)NC(=O)C(CC(C)C)NC(=O)C(CCCCN)NC(=O)C(C(C)CC)NC(=O)C(C(C)C)NC(=O)C(C(C)CC)NC(=O)C(CCCCN)NC(=O)C(CCCCN)NC(=O)C(C)NC(=O)C(CCCCN)NC(=O)C(CC(C)C)NC1=O (stereo not given) | 2.93% (active) | -17.4% (active) | 12.4% | 67.3 | 23.2% | 26.1% | 24.4 | 10.6% | 53% | 58.7%
COc1ccc(-c2nc(SCC(C)C)nc(Nc3ccc(C)cc3)c2C#N)cc1 | 44.3% | 73.2% | 72.3% | 86.4 | -50.4% (active) | 73.7% | 59.5 | 33.8% | 42.6% | 72.7%
O=C(CCl)NC1c2ccccc2Oc2ccccc21 | 33.7% | 50.1% | 61.2% | 83.9 | 56.5% | 85.6% | 46.1 | 68.6% | 97.4% | 101%
COc1ccccc1Cn1cc2c(c1)-c1oncc1CC2 | 16% | 32.5% | 36.2% | 35.2 | 49.2% | -18.2% (active) | 16.2 | -29.3% (active) | 8.86% (active) | -2.96% (active)
CC/C(=N\Nc1nc2ccccc2n1C)c1ccccn1 | 3.71% (active) | 10.4% | 15.5% | 29 | 11.5% | 11.6% | 13.6 | 25.8% | 48.4% | -5.99% (active)
CCCCCCCCCCCCc1ccc([N+](CC)(CC)CC)cc1 | 32.4% | 6.37% (active) | 31.7% | 92.3 | 21.6% | 73.2% | 48.1 | 23.2% | 65.4% | 103%
Clc1ccc(I)c2ccccc12 | 102% | 104% | 102% | 107 | 107% | 103% | 107 | 108% | 98.9% | 109%
O=C(Nc1ccc(-n2cc(-c3ccncc3)c(-c3ccc(Cl)c(O)c3)n2)cc1)c1ccc(Cl)c(C(F)(F)F)c1 | -13.4% (active) | -42.7% (active) | -1.91% (active) | 52.6 | 40.6% | 14.4% | 27.5 | -24.9% (active) | -53.7% (active) | 29.4%

From PubChem BioAssay (NCI)
